Activity calls are given as the source filed them. How the source made its calls: active means hit-call score of the fitted dose curve at least 0.9, where 1 is the maximum; inactive means score below 0.9.
read-out: Monocyte Chemoattractant Protein-1 (MCP1), CCL2 (gene 6347); assay: BSK_4H_MCP1: BioMAP Diversity Plus: 4H Assay for Monocyte Chemoattractant Protein-1 (MCP1) Biomarker Activity (AID 2283018); details: primary human endothelial cells (HUVEC); actives raise or lower the signal
Protocol: BSK_4H is a cell-based, multiplexed-readout assay that uses umbilical vein endothelium, a human vascular primary cell, with measurements taken at 24 hours after chemical dosing in a 96-well plate.BSK_4H_MCP1 is an assay component measured in the BSK_4H assay. It measures MCP-1 antibody related to regulation of gene expression using ELISA technology.Data from the assay component BSK_4H_MCP1 was analyzed into 1 assay endpoint. This assay endpoint, BSK_4H_MCP1, was analyzed with bidirectional fitting relative to DMSO as the negative control and baseline of activity. Using a type of binding reporter, gain or loss-of-signal activity can be used to understand changes in the signaling as they relate to the gene CCL2. Furthermore, this assay endpoint can be referred to as a primary readout, because this assay has produced multiple assay endpoints where this one serves a signaling function. To generalize the intended target to other relatable targets, this assay endpoint is annotated to the cytokine intended target family, where the subfamily is chemotactic factor.
The levels of cell surface (or secreted, indicated by the prefix "s") biomarker endpoints were measured by ELISA. Overt cytotoxicity to cells in confluent adherent cultures (all systems other than the BT system) was assessed by measuring total protein levels using sulforhodamine B (SRB) staining in parallel cultures at the time of biomarker measurements, indicated as SRB endpoints. For proliferation assays for adherent cell types, individual cell types are cultured at sub-confluence and relative cell numbers quantified by SRB staining at time points optimized for each system (48 h: 3C and CASM3C systems; 72 h: BT and HDF3CGF systems; 96 h: SAg system). SRB was performed by staining cells with 0.1% SRB after fixation with 10% TCA and reading wells at 560 nm.Viability and proliferation of PBMC (T cells) was quantified by Alamar Blue reduction for the SAg and BT systems. For PBMC viability (referred to as PBMC Cytotoxicity within the assay endpoint names), cells were plated (75,000/well in a 96-well plate) and then chemical samples added for 1 h before addition of activators, SEB and TSST-1 (20 ng/mL final concentration each). Cells were incubated for 90 h. Then, Alamar Blue (20 uL/well) (Invitrogen, Cat DAL1100) was added for 6 h, and the plates were read with a fluorescence microplate reader at 546/580 nm (excitation/emission). For PBMC proliferation, cells were plated and activated as above but incubated for only 16 h prior to addition of Alamar Blue. Plates were read after 6 h.

| SMILES | AC50 | outcome |
| --- | --- | --- |
| COc1cc(C(=O)NC2CCN(C)CC2)ccc1Nc1ncc2c(n1)N(C1CCCC1)CC(F)(F)C(=O)N2C | 5.15 µM (active) |  |
| CN(C)C(=O)C1(N2CCCCC2)CCN(CC[C@@]2(c3ccc(Cl)c(Cl)c3)CN(C(=O)c3ccccc3)CCO2)CC1 | 18.9 µM (active) |  |
| C[C@]12CC[C@@H]3c4ccc(O)cc4CC[C@H]3[C@@H]1CC[C@H]2O |  | inactive |
| O=C(OCCCCCCOC(=O)c1ccccc1)c1ccccc1 |  | inactive |
| COc1cccc([C@H](O)C2CCN(CCc3ccc(F)cc3)CC2)c1OC |  | inactive |
| OC12N=C(c3ccccc3)SC1Cc1cc(Cl)ccc12 (stereo not given) |  | inactive |
| O=c1[nH]sc2ccccc12 | 11.6 µM (active) |  |
| O=C(O)Cn1c(=O)n(Cc2ccc(Br)cc2F)c(=O)c2ccc(Cl)cc21 |  | inactive |
| c1ccc2ccccc2c1 |  | inactive |
| Clc1cc(Cl)c2c(c1)N=C1CCCCCN1C2 |  | inactive |
| CCCOC(=O)c1cc(O)c(O)c(O)c1 |  | inactive |
| CC[C@@H]1C[C@H](N(Cc2cc(C(F)(F)F)cc(C(F)(F)F)c2)C(C)=O)c2cc(C(F)(F)F)ccc2N1C(=O)OC(C)C |  | inactive |
| O=CCCCC=O |  | inactive |
| Cc1ccc(C(C)C)cc1 |  | inactive |
| CCCCCCCCOc1ccc(C(=O)c2ccccc2)c(O)c1 |  | inactive |
| CCCCCCCCCC(=O)O |  | inactive |
| CCCCOC(=O)c1ccc(O)cc1 |  | inactive |
| Cc1c2ccccc2c(C)c2c1ccc1ccccc12 | 13 µM (active) |  |
| CC(C)(O)c1ccc(CNC(=O)c2cccnc2Oc2ccc3nonc3c2)cc1 |  | inactive |
| O=C(O)c1ccccc1-n1cc(C(=O)O)c(=O)c2cc(Nc3c(F)cc(F)cc3Cl)c(Cl)cc21 |  | inactive |

| SMILES | AC50 | outcome |
| --- | --- | --- |
| CCCCOC(=O)CC(CC(=O)OCCCC)(OC(C)=O)C(=O)OCCCC |  | inactive |
| Cc1cc2c(cc1C(F)(F)F)N(C(=O)Nc1ccc(Oc3cccnc3C)nc1)CC2 |  | inactive |
| Cc1cccc2ccccc12 |  | inactive |
| NC(=O)c1nc(-c2cccc(-c3cc(F)ccc3OCC(F)(F)C(F)(F)F)c2)n[nH]1 | 29.3 µM (active) |  |
| CN(C)c1ccc(C(=C2C=CC(=[N+](C)C)C=C2)c2ccc(N(C)C)cc2)cc1 | 0.66 µM (active) |  |
| CC(=O)N1CCN(c2ccc(OC[C@H]3CO[C@](Cn4ccnc4)(c4ccc(Cl)cc4Cl)O3)cc2)CC1 | 26.4 µM (active) |  |
| CCCCCCCCCCCCO | 31.9 µM (active) |  |
| CCCCCCCCOC(=O)c1cc(O)c(O)c(O)c1 | 8.64 µM (active) |  |
| c1ccc(C[n+]2cccc3ccccc32)cc1 |  | inactive |
| COc1ccc2cc(S(=O)(=O)N[C@H](CC(=O)N[C@H](Cc3ccc(CN4[C@H](C)CCC[C@@H]4C)cc3)C(=O)N(C)C(C)C)c3ccc4c(c3)OCO4)ccc2c1 | 8.16 µM (active) |  |
| CCOC(=O)O[C@H](C)OC(=O)c1ccc2c(c1)cc(C(=O)NC1CCN(C(C)C)CC1)n2Cc1cc(-c2ccc(Cl)s2)on1 | 5.27 µM (active) |  |
| Clc1ccccc1C(c1ccccc1)(c1ccccc1)n1ccnc1 | 16.9 µM (active) |  |
| CC/C(=C(/CC)c1ccc(O)cc1)c1ccc(O)cc1 | 15.9 µM (active) |  |
| O=C=NCCCCCCN=C=O |  | inactive |
| O=C(Nc1ccc(Cl)cc1)Nc1ccc(Cl)c(Cl)c1 | 4.31 µM (active) |  |
| Cc1ccc2oc(CN(Cc3ccccc3)C(=O)Nc3c(F)cc(F)cc3F)c(-c3ccc(Cl)cc3)c2c1 |  | inactive |
| O=c1ccc2ccccc2o1 |  | inactive |
| CC1=CC(=O)/C(=C(/C)O)C(=O)O1 |  | inactive |
| CCCC(=O)OCCC(C)C |  | inactive |
| CC(C)(C)c1cc(/C=C2\SC(N)=NC2=O)cc(C(C)(C)C)c1O | 20 µM (active) |  |

From PubChem BioAssay (EPA / NIEHS)
